Assay results taken from PubChem BioAssay (Tox21).
Records with an inconclusive call do not appear. Calls of active or inactive are those of the source. Unless noted, the call rests on the fitted dose curve; in most records, active means well fitted curve in the direction sought with a large enough effect in the repeat runs; inconclusive means weak or mixed curves; inactive means no such curve, though single readings can be large; an effect the other way counts as inactive or inconclusive.

Legend:
[1] = biological target: Aryl hydrocarbon receptor (Homo sapiens) (UniProt P35869); test: qHTS assay to identify small molecule that activate the aryl hydrocarbon receptor (AhR) signaling pathway (AID 743085);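 further: HG2L7.5c1 human HepG2 liver cells with stably integrated DRE-driven firefly reporter; series mostly up to about 70 µM; nearly all actives have a fitted effect of over 15% in size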
In short: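 Stably transfected human liver carcinoma cells (HG2L7.5c1; 20 DRE-firefly luciferase) were incubated 5 h, dosed, and kept 24 h at 37C. Agonism was scored from increased luciferase luminescence.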

[2] = biological target: Peroxisome proliferator-activated receptor gamma (Homo sapiens) (UniProt P37231); test: qHTS assay to identify small molecule agonists of the peroxisome proliferator-activated receptor gamma (PPARg) signaling pathway (AID 743094; active means well fitted activation curve with a large enough effect in the signal ratio in the repeat runs, not every such curve was filed as active; the % refers to the signal ratio)
In short: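 Cells from the PPARg UAS-bla HEK293H line are plated and incubated 5 h at 37C. Compounds in DMSO are pinned in and left 17 h at 37C. LiveBLAzer B/G substrate is then added for 1 h at room temperature before fluorescence is measured.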

[3] = biological target: Peroxisome proliferator-activated receptor gamma (Homo sapiens) (UniProt P37231); test: qHTS assay to identify small molecule antagonists of the peroxisome proliferator-activated receptor gamma (PPARg) signaling pathway (AID 743191; calls by dose curve; further: series mostly up to about 63 µM; nearly all actives have a fitted effect of over 30% in size)
In short: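 GeneBLAzer PPARg UAS-bla HEK293H cells carrying a UAS-driven beta-lactamase reporter were plated at 3000 cells/well, preincubated 5 h at 37C, then given compound for 17 h at 37C; LiveBLAzer B/G FRET substrate was read after 1 h at room temperature.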

[4] = qHTS assay to identify small molecule antagonists of the peroxisome proliferator-activated receptor gamma (PPARg) signaling pathway - cell viability counter screen (AID 743194); conditions: Potency: co-treated with 50 nM rosiglitazone; further: nearly all actives have a fitted effect of over 55% in size
In short: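 PPARg-UAS-bla HEK293H cells were plated, rested 5 h at 37 C, then treated with compounds plus rosiglitazone (50 nM final) for 17 h at 37 C; viability was then read by CellTiter-Glo luminescence after 30 min at room temperature.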

[5] = qHTS assay for small molecule agonists of the antioxidant response element (ARE) signaling pathway (AID 743202; active means well fitted activation curve with a large enough effect in the signal ratio in the repeat runs, not every such curve was filed as active; the % refers to the signal ratio)
In short: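 Steps: seed ARE-bla HepG2 cells (2,000/well); incubate 5 h at 37 C; add compounds by pin tool; incubate 16 h at 37 C; add FRET substrate; read fluorescence after 2 h at RT.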

[6] = qHTS assay for small molecule agonists of the antioxidant response element (ARE) signaling pathway - cell viability counter screen (AID 743203; calls by dose curve; further: nearly all actives have a fitted effect of over 55% in size)
In short: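 Cytotoxicity was tested in parallel with the ARE reporter screen. ARE-bla HepG2 cells were exposed to compounds for 16 hrs, and viability was taken from CellTiter-Glo luminescence.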

[7] = qHTS assay for small molecule activators of the heat shock response signaling pathway - cell viability counter screen (AID 743209); further: nearly all actives have a fitted effect of over 50% in size
In short: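 Cytotoxicity counter screen run in parallel with the HSE beta-lactamase reporter, using the same wells. HeLa HSE-bla cells received compound for 5 h at 37 C; ATP-based CellTiter-Glo luminescence was measured after 30 min at room temperature.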

[8] = qHTS assay for small molecule activators of the heat shock response signaling pathway (AID 743210; active means well fitted activation curve with a large enough effect in the signal ratio in the repeat runs, with a control signal flat, not every such curve was filed as active; the % refers to the signal ratio;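 further: HeLa cells with beta-lactamase reporter driven by heat shock elements; series mostly up to about 63 µM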)
In short: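 Activation of heat shock element-controlled beta-lactamase expression is measured in HeLa cells by LiveBLAzer FRET fluorescence, with compound exposure lasting 5 h at 37 C and substrate loading 2.5 h at room temperature.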

[9] = qHTS assay to identify small molecule agonists of the peroxisome proliferator-activated receptor delta (PPARd) signaling pathway - cell viability counter screen (AID 743211); further: nearly all actives have a fitted effect of over 55% in size
In short: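 In the same wells used for beta-lactamase reporter measurement, cytotoxicity is scored by CellTiter-Glo. HEK293H PPARd-bla cells receive compound for 17 h at 37C following a 5 h settling period.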

[10] = biological target: Peroxisome proliferator-activated receptor delta (Homo sapiens) (UniProt Q03181); test: qHTS assay to identify small molecule agonists of the peroxisome proliferator-activated receptor delta (PPARd) signaling pathway (AID 743212; calls by dose curve)
In short: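 Cells expressing a UAS-driven beta-lactamase reporter (PPARd-bla HEK293H) were given test compounds after a 5 h settle and kept at 37 C. Reporter activity was then measured as FRET fluorescence using LiveBLAzer B/G substrate.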

[11] = qHTS assay to identify small molecule antagonists of the peroxisome proliferator-activated receptor delta (PPARd) signaling pathway - cell viability counter screen (AID 743213); further: nearly all actives have a fitted effect of over 50% in size
In short: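 Agonist-stimulated (L165041, 300 nM final) HEK293H PPARd UAS-bla cells are exposed to compounds for 17 h at 37 C, and ATP-based luminescence (CellTiter-Glo) from the same wells reports cytotoxicity.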

[12] = qHTS assay to identify small molecule agonists of the farnesoid-X-receptor (FXR) signaling pathway - cell viability counter screen (AID 743218); further: nearly all actives have a fitted effect of over 45% in size
In short: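 Cells were seeded, left 5 h at 37 C and 5% CO2, then dosed with compound in DMSO for 16 h. After the beta-lactamase FRET read, CellTiter-Glo was added and luminescence measured 30 min later.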

[13] = qHTS assay to identify small molecule antagonists of the farnesoid-X-receptor (FXR) signaling pathway - cell viability counter screen (AID 743221; active means well fitted cell-killing curve with a large enough effect in the repeat runs, not every such curve was filed as active; further: nearly all actives have a fitted effect of over 50% in size)
In short: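 Here viability was scored by luminescence after CellTiter-Glo addition to wells already read for beta-lactamase. Prior treatment: compound plus CDCA (50 uM final), 16 h, 37 C, HEK 293T FXR-bla cells.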

[14] = biological target: Vitamin D3 receptor (Homo sapiens) (UniProt P11473); test: qHTS assay to identify small molecule agonists of the vitamin D receptor (VDR) signaling pathway (AID 743222; calls by dose curve)
In short: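 Cells carrying a VDR-driven beta-lactamase reporter are seeded at 2,000 per well and rested 4 h. Compounds in DMSO are added for 16 h at 37C, and FRET substrate fluorescence is measured after 2 h at room temperature.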

[15] = biological target: Vitamin D3 receptor (Homo sapiens) (UniProt P11473); test: qHTS assay to identify small molecule antagonists of the vitamin D receptor (VDR) signaling pathway (AID 743223; active means well fitted inhibition curve with a large enough effect in the signal ratio in the repeat runs, not every such curve was filed as active; the % refers to the signal ratio)
In short: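 Inhibition of agonist-driven VDR signalling is scored in VDR-bla cells: 3 nM final 1alpha,25-dihydroxyvitamin D3 plus compound, 16 h at 37C, then beta-lactamase detection by FRET substrate fluorescence after 2 h.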

[16] = qHTS assay to identify small molecule that activate the aryl hydrocarbon receptor (AhR) signaling pathway - cell viability counter screen (AID 743086);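 further: HepG2 liver cells carrying the AhR DRE luciferase reporter; series mostly up to about 70 µM; nearly all actives have a fitted effect of over 45% in size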
In short: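 HepG2-AhR-luc (HG2L7.5c1) cells, 4000/well, were preincubated 5 h at 37C, exposed to compound in qHTS format for 24 hr at 37C, then given CellTiter-Fluor for 30 min; viability was read as fluorescence in the reporter wells.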

[17] = biological target: Peroxisome proliferator-activated receptor delta (Homo sapiens) (UniProt Q03181); test: qHTS assay to identify small molecule antagonists of the peroxisome proliferator-activated receptor delta (PPARd) signaling pathway (AID 743215; active means well fitted inhibition curve with a large enough effect in the signal ratio in the repeat runs, not every such curve was filed as active; the % refers to the signal ratio; further: series mostly up to about 62 µM)
In short: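 Cells: HEK293H with a UAS-driven beta-lactamase reporter responsive to PPARd. Compounds were co-added with L165041 (300 nM, final) and incubated 17 h at 37 C before a 2 h room-temperature FRET substrate step and fluorescence reading.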

[18] = biological target: Bile acid receptor (Homo sapiens) (UniProt Q96RI1); test: qHTS assay to identify small molecule antagonists of the farnesoid-X-receptor (FXR) signaling pathway (AID 743217; active means well fitted inhibition curve with a large enough effect in the signal ratio in the repeat runs, not every such curve was filed as active; the % refers to the signal ratio)
In short: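 Cells carrying a UAS-driven beta-lactamase reporter (GeneBLAzer FXR-UAS-bla HEK 293T) were plated and rested 5 h at 37 °C. Compounds in DMSO were added alongside chenodeoxycholic acid agonist at 50 uM final and left 16 h at 37 °C before FRET substrate readout.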

[19] = biological target: Bile acid receptor (Homo sapiens) (UniProt Q96RI1); test: qHTS assay to identify small molecule agonists of the farnesoid-X-receptor (FXR) signaling pathway (AID 743220; active means well fitted activation curve with a large enough effect in the signal ratio in the repeat runs, not every such curve was filed as active; the % refers to the signal ratio)
In short: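 FXR-UAS-bla HEK 293T cells carrying a UAS-driven beta-lactamase reporter were plated for 5 h at 37C/5% CO2, then exposed to DMSO-dissolved Tox21 10K compounds for 16 h at 37C. A LiveBLAzer B/G FRET substrate was loaded for 2 h at room temperature before fluorescence reading.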

[20] = qHTS assay to identify small molecule agonists of the vitamin D receptor (VDR) signaling pathway - cell viability counter screen (AID 743224); further: series mostly up to about 63 µM; nearly all actives have a fitted effect of over 50% in size
In short: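 Cells: VDR-bla, 2,000/well, settled 4 h. Treatment: compounds in DMSO, 16 h, 37C/5% CO2. Readout: CellTiter-Glo luminescence after 30 min RT.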

Measured: Potency

Sequence of Peroxisome proliferator-activated receptor delta (Homo sapiens) (Q03181 whole entry, looked up): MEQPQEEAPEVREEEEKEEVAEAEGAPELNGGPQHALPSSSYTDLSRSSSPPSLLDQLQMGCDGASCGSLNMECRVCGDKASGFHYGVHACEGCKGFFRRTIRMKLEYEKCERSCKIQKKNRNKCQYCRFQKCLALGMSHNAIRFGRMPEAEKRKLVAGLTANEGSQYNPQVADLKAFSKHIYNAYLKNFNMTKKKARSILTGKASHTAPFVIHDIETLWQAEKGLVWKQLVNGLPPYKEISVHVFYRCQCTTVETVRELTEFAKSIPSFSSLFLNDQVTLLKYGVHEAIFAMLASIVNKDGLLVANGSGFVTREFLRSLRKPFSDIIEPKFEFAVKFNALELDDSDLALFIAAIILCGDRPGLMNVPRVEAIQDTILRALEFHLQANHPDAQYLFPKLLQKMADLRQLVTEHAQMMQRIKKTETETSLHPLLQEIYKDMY
Sequence of Peroxisome proliferator-activated receptor gamma (Homo sapiens) (P37231 whole entry, looked up): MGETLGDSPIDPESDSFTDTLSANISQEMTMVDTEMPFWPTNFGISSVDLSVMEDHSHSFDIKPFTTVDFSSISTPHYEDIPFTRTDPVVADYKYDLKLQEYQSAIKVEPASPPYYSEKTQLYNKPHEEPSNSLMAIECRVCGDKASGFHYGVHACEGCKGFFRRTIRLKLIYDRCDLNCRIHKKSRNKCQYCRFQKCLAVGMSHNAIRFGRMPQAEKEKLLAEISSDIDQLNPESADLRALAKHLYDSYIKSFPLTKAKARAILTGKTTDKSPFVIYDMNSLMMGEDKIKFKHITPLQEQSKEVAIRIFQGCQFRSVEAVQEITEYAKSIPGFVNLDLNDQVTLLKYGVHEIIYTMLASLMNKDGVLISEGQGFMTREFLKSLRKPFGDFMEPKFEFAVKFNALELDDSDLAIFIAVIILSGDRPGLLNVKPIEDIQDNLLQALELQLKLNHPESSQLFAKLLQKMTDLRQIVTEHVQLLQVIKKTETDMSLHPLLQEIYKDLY
Sequence of Bile acid receptor (Homo sapiens) (Q96RI1 whole entry, looked up): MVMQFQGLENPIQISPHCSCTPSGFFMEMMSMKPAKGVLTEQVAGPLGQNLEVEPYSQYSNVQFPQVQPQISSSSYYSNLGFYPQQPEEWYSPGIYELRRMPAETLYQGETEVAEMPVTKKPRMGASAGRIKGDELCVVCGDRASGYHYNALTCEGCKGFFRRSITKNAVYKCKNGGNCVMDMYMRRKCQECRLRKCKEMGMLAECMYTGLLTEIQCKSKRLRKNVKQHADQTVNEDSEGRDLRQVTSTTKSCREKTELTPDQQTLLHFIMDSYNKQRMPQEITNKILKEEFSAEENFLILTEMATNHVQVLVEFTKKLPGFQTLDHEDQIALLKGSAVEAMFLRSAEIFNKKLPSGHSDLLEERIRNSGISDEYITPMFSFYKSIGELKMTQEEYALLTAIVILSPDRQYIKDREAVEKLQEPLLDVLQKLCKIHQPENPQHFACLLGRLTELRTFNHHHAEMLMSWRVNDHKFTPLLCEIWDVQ
Sequence of Vitamin D3 receptor (Homo sapiens) (P11473 whole entry, looked up): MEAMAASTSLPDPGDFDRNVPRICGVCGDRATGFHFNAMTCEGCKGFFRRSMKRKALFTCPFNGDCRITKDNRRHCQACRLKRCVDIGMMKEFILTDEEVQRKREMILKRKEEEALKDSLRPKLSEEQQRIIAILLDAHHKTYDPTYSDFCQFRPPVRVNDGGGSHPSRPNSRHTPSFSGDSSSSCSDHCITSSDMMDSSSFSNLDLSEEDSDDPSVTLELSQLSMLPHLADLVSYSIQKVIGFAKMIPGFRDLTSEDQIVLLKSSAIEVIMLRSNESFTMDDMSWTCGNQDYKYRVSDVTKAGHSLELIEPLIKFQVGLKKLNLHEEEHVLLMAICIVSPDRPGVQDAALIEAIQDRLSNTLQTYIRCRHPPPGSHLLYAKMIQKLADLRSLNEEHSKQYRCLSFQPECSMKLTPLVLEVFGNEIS
Sequence of Aryl hydrocarbon receptor (Homo sapiens) (P35869 whole entry, looked up): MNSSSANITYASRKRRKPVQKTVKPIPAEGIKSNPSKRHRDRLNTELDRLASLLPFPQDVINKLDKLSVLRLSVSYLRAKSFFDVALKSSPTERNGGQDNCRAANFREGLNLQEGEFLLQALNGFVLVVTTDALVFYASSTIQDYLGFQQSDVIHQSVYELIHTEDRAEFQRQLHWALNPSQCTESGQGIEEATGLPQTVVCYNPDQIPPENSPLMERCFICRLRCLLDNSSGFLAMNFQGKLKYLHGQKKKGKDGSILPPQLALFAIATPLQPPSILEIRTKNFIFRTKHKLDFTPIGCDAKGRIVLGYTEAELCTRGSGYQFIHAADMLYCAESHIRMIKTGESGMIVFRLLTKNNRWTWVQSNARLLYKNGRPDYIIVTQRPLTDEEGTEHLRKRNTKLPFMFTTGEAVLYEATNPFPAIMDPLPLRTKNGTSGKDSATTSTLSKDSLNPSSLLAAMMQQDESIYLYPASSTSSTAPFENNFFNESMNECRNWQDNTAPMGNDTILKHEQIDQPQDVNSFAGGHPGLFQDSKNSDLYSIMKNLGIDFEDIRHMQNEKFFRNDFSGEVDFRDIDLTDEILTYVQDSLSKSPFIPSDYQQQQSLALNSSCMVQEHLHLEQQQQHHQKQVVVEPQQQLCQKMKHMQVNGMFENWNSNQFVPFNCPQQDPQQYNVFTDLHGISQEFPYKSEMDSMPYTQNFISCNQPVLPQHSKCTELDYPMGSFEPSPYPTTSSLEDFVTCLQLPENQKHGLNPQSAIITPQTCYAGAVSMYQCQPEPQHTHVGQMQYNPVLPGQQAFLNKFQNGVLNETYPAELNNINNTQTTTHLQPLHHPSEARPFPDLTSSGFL

CC(Cc1ccccc1)NCCn1cnc2c1c(=O)n(C)c(=O)n2C (stereo not given)
inactive: [1] | [2] | [3] | [4] | [5] | [6] | [7] | [8] | [9] | [10] | [11] | [12] | [13] | [14] | [15]

N[C@@H]1C[C@H]1c1ccccc1
inactive: [16] | [2] | [3] | [4] | [5] | [6] | [7] | [8] | [9] | [10] | [11] | [17] | [18] | [12] | [19] | [13] | [14] | [15]

O=C1CCCCC1Cl (stereo not given)
inactive: [1] | [16] | [3] | [4] | [7] | [9] | [10] | [11] | [17] | [18] | [12] | [19] | [13] | [14] | [15] | [20]

CCN(CCO)CCn1c(Cc2ccccc2)nc2c1c(=O)n(C)c(=O)n2C
inactive: [1] | [2] | [3] | [4] | [5] | [6] | [7] | [8] | [9] | [11] | [18] | [19] | [13] | [20]

CC[C@H](O)C(C[C@H](C)N(C)C)(c1ccccc1)c1ccccc1
inactive: [1] | [2] | [4] | [6] | [8] | [9] | [10] | [11] | [18] | [12] | [19] | [14] | [15] | [20]

CC[C@@H](CO)NC(=O)[C@@H]1C=C2c3cccc4[nH]cc(c34)C[C@H]2N(C)C1
inactive: [1] | [16] | [4] | [5] | [6] | [7] | [9] | [10] | [11] | [12] | [13] | [20]

O=C/C=C/c1ccco1
inactive: [1] | [16] | [4] | [5] | [6] | [7] | [8] | [9] | [10] | [11] | [17] | [12] | [13] | [20]

C=C(Cl)CCl
inactive: [16] | [2] | [3] | [4] | [5] | [6] | [7] | [8] | [9] | [10] | [11] | [12] | [13] | [14] | [15] | [20]

CC(=O)OCC1=C(C(=O)O)N2C(=O)[C@@H](N)[C@H]2SC1
inactive: [16] | [4] | [5] | [8] | [9] | [10] | [17] | [18] | [12] | [19] | [13] | [14] | [15]

CON(C)C(=O)Nc1ccc(Br)cc1
inactive: [16] | [4] | [5] | [6] | [7] | [8] | [9] | [10] | [11] | [12] | [19] | [13] | [14]

CC(C)(C)C(=O)C(Cl)Cl
inactive: [16] | [7] | [8] | [9] | [10] | [11] | [17] | [12] | [13] | [14] | [15] | [20]

C=CCCC#N
inactive: [16] | [2] | [4] | [5] | [6] | [8] | [9] | [10] | [11] | [12] | [19] | [13] | [20]

ClCCN1CCCC1
inactive: [3] | [4] | [6] | [8] | [9] | [10] | [11] | [12] | [13] | [14] | [15] | [20]

CCC(CC)(CNC(=O)CCCO)c1cccc(OC)c1
inactive: [3] | [4] | [5] | [6] | [7] | [8] | [10] | [11] | [12] | [13] | [14] | [15] | [20]
